Results reported in PubChem BioAssay.
Values joined by “and” are separate entries in the source; they are usually repeats but may differ in a detail not shown here. Equal entries are not always repeated. Active and inactive are the calls of the source. Unless noted, no stated cut-off is given here; in the data, active means inhibition above about 80%; inactive means the rest.

Columns and labels:
[1] = UWB1.289 ovarian carcinoma cell growth inhibition, synergistic combos for chromothripsis tumors, BGB or cisplatin combos (AID 1671456); conditions: UWB1.289 ovarian carcinoma cells, stronger effect = higher value;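 further: cells exposed to compound for four days; 0% = vehicle DMSO and 100% = killing by high DMSO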
[2] = LFS_MB_2R medulloblastoma cell growth inhibition, synergistic combos for chromothripsis tumors, cisplatin combos (AID 1671457); conditions: LFS_MB_2R medulloblastoma cells, stronger effect = higher value;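 further: cells exposed to compound for four days before readout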
[3] = MDA-MB-436 breast carcinoma cell growth inhibition, synergistic combos for chromothripsis tumors, BGB or cisplatin combos (AID 1671458; call rule not given here;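 further: cells exposed for 96 hours; 0% = vehicle DMSO and 100% = killing by high DMSO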); conditions: MDA-MB-436 breast carcinoma growth inhibition, drug combinations, stronger effect = higher value
[4] = UWB1.289_BRCA1 ovarian cancer growth, cell-based, BGB or cisplatin combinations (AID 1671459); conditions: UWB1.289 BRCA1 ovarian carcinoma, drug combinations, stronger effect = higher value
[5] = human astrocyte viability loss, single and combined drugs, cytotoxicity control for chromothriptic childhood tumor combination screen, cell-based, BGB or cisplatin IC20 combos (AID 1671460); conditions: Human astrocytes, drug combinations, stronger effect = higher value;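 further: cells exposed to compounds for 96 hours before viability readout; 0% = vehicle and 100% = killing control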
[6] = growth inhibition of BT084 medulloblastoma cells, cell-based, ICGC_MB145, cisplatin and BGB IC40 combos (AID 1671461); conditions: drug combinations, stronger effect = higher value;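 further: cells exposed to drugs for 96 hours; 0% = vehicle DMSO and 100% = high DMSO full killing control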
[7] = growth inhibition of RCMB18 medulloblastoma cells, cell-based, cisplatin and BGB IC40 combos (AID 1671462); conditions: stronger effect = higher value;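 further: cells exposed to compound for four days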
[8] = growth inhibition of CRL1545 osteosarcoma cells, cell-based, cisplatin and BGB IC20 combos (AID 1671464); conditions: stronger effect = higher value;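 further: cells exposed to compound for 96 hours before readout; 0% = vehicle DMSO and 100% = high DMSO killing control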
F380Y = assay: modulators of BK channel variants, profiling panel, selectivity assay, cell-based, U2OS BacMam, thallium flux, beta subunits (AID 1259406;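 active means thallium flux through the channel raised or lowered by more than 3 SD from vehicle-only wells, actives on both sides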;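 further: initial slope of Thallos dye fluorescence rise after thallium is added; log ratio against the mean of 0.3% DMSO vehicle wells on the same plate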); conditions: at 30 µM
F380Y/beta1 = assay: as above; conditions: at 30 µM
F380Y/beta2Delta = assay: as above; conditions: at 30 µM
F380Y/beta4 = assay: as above; conditions: at 30 µM
[9] = molecular target: Calcium-activated potassium channel subunit alpha-1 (Homo sapiens) + Leucine-rich repeat-containing protein 26 (Homo sapiens) (UniProt Q12791+Q2I0M4); assay: as above; conditions: F380Y/Slo1WT/gamma1, at 30 µM
Sequence of Calcium-activated potassium channel subunit alpha-1 (Homo sapiens) + Leucine-rich repeat-containing protein 26 (Homo sapiens) (Q2I0M4 whole entry, looked up, one chain of several): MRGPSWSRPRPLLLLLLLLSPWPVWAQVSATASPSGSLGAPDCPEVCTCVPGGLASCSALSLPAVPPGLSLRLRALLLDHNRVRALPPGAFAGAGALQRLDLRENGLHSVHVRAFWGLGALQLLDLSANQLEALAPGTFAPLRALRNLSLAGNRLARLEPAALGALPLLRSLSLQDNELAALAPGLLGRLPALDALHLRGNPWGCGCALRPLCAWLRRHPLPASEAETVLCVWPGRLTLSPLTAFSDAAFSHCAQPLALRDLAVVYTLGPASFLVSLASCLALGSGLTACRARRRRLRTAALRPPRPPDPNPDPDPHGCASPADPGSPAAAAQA

R275C = assay: as above; conditions: at 30 µM
R275C/beta1 = assay: as above; conditions: at 30 µM
R275C/beta2Delta = assay: as above; conditions: at 30 µM
R275C/beta4 = assay: as above; conditions: at 30 µM
R275C/Slo1WT/beta2 = assay: as above; conditions: at 30 µM
[10] = measured here: inhibition with BGB combination, at 0.05 µM
[11] = measured here: inhibition with cisplatin combination, at 0.05 µM
[12] = measured here: combination with cisplatin, at 0.5 µM
[13] = measured here: combination with cisplatin, at 5 µM
[14] = measured here: BGB combination, at 0.5 µM
[15] = measured here: BGB combination, at 5 µM
[16] = measured here: cisplatin combination, at 0.5 µM
[17] = measured here: cisplatin combination, at 5 µM
[18] = BGB combination, concentration series, at 5 µM
[19] = cisplatin combination, concentration series, at 5 µM
[20] = measured here: combo with BGB IC20, at 0.5 µM
[21] = measured here: combo with cisplatin IC20, at 0.5 µM
[22] = cisplatin combination, at 0.5 µM
[23] = measured here: BGB IC40 combination 0.05 uM, at 0.05 µM
[24] = measured here: BGB IC40 combination, at 0.05 µM
[25] = measured here: with BGB IC20 combination, at 0.5 µM
[26] = measured here: with cisplatin IC20 combination, at 0.5 µM

CNNCc1ccc(C(=O)NC(C)C)cc1
inhibition ([1]; at 0.5 µM): 13% (inactive) and 7.15% (inactive)
inhibition [1, 10]: 3.19% and 1.17%
inhibition [1, 11]: 22.9% and 3.56%
inhibition ([2]; at 0.5 µM): 14.1% (inactive) and 0.23% (inactive)
inhibition [2, 12]: 6.63% and -1.71%
inhibition [2, 13]: 15.9% and -32.2%
inhibition ([3]; at 0.5 µM): 0.31% (inactive) and -0.08% (inactive)
inhibition [3, 14]: 1.37% and 5.96%
inhibition [3, 15]: -3.48% and 5.4%
inhibition [3, 16]: 0.65% and -2.59%
inhibition [3, 17]: -3.21% and 0.056%
inhibition [4, 18]: -3.07% and 11.5%
inhibition ([4]; at 0.5 µM): 8.92% (inactive) and 4.36% (inactive)
inhibition [4, 19]: 2.73% and 5.28%
inhibition ([5]; at 0.5 µM): -1.46% (inactive) and -4.45% (inactive)
inhibition [5, 20]: 4.04% and -5.12%
inhibition [5, 21]: -5.05% and -7.38%
inhibition ([6]; at 0.5 µM): 9.13% (inactive) and -8.81% (inactive)
inhibition [6, 22]: -8.59% and 0.014%
inhibition ([6]; cisplatin combination, at 5 µM): 13.7% and 11%
inhibition [6, 23]: 8.15% and 2.42%
inhibition ([6]; single agent, at 5 µM): -0.995% and -8.33%
inhibition ([7]; at 0.5 µM): 5.59% (inactive) and 7.58% (inactive)
inhibition ([7]; cisplatin combo, at 5 µM): 1.81% and -25.8%
inhibition [7, 24]: -9.15% and -22.9%
inhibition [7, 12]: 38.1% and 9.89%
inhibition ([7]; single agent, at 5 µM): -25.5% and 7.57%
inhibition ([8]; at 0.5 µM): -9.96% (inactive) and 0.27% (inactive)
inhibition [8, 25]: -28.2% and -29.3%
inhibition [8, 26]: -2.5% and 13.1%
inhibition ([8]; single agent, at 0.05 µM): -6% and -6.52%
inhibition ([8]; single agent, at 5 µM): -28.8% and -29%
log fold change Tl+ flux (F380Y): -0.0305 (inactive)
log fold change Tl+ flux (F380Y/beta1): 0.0168 (inactive)
log fold change Tl+ flux (F380Y/beta2Delta): 0.00407 (inactive)
log fold change Tl+ flux (F380Y/beta4): -0.0214 (inactive)
log fold change Tl+ flux [9]: -0.0918 (inactive)
log fold change Tl+ flux (R275C): -0.164 (active)
log fold change Tl+ flux (R275C/beta1): -0.022 (inactive)
log fold change Tl+ flux (R275C/beta2Delta): -0.0281 (inactive)
log fold change Tl+ flux (R275C/beta4): 0.042 (inactive)
log fold change Tl+ flux (R275C/Slo1WT/beta2): 0.0113 (inactive)

CCN1CCN(c2cc3c(cc2F)c(=O)c(C(=O)O)cn3C2CC2)CC1
inhibition ([1]; at 0.5 µM): -2.08% (inactive)
inhibition [1, 10]: -31.5%
inhibition [1, 11]: -8.73%
inhibition ([2]; at 0.5 µM): -19.4% (inactive)
inhibition [2, 12]: -28.5%
inhibition [2, 13]: -100%
inhibition ([3]; at 0.5 µM): -32.9% (inactive)
inhibition [3, 14]: -15.3%
inhibition [3, 15]: -31.3%
inhibition [3, 16]: -56.8%
inhibition [3, 17]: -40.4%
inhibition [4, 18]: -7.62%
inhibition ([4]; at 0.5 µM): -4.92% (inactive)
inhibition [4, 19]: -6.59%
inhibition ([5]; at 0.5 µM): -1.67% (inactive)
inhibition [5, 20]: -3.12%
inhibition [5, 21]: -14.1%
inhibition ([6]; at 0.5 µM): -38.8% (inactive)
inhibition [6, 22]: -21.3%
inhibition ([6]; cisplatin combination, at 5 µM): -23.4%
inhibition [6, 23]: -13.2%
inhibition ([6]; single agent, at 5 µM): -37.9%
inhibition ([7]; at 0.5 µM): -17.8% (inactive)
inhibition ([7]; cisplatin combo, at 5 µM): -22.9%
inhibition [7, 24]: -24.4%
inhibition [7, 12]: -16%
inhibition ([7]; single agent, at 5 µM): -19.4%
inhibition ([8]; at 0.5 µM): 13.5% (inactive)
inhibition [8, 25]: 6.58%
inhibition [8, 26]: 15.1%
inhibition ([8]; single agent, at 0.05 µM): -0.132%
inhibition ([8]; single agent, at 5 µM): 12.7%
log fold change Tl+ flux (F380Y): -0.0402 (inactive)
log fold change Tl+ flux (F380Y/beta1): 0.00744 (inactive)
log fold change Tl+ flux (F380Y/beta2Delta): -0.0171 (inactive)
log fold change Tl+ flux (F380Y/beta4): 0.015 (inactive)
log fold change Tl+ flux [9]: 0.00572 (inactive)
log fold change Tl+ flux (R275C): -0.0438 (inactive)
log fold change Tl+ flux (R275C/beta1): 0.0122 (inactive)
log fold change Tl+ flux (R275C/beta2Delta): 0.0322 (inactive)
log fold change Tl+ flux (R275C/beta4): 0.0288 (inactive)
log fold change Tl+ flux (R275C/Slo1WT/beta2): 0.165 (active)
